Screens (PubChem)
Sampled rows, rich in hits. Any-hit rate of the full collection: about 11%.
HPGD inh – blocks human HPGD enzyme activity | purified HPGD, NADH fluorescence kinetic, PGE2 substrate | Potency, µM, without a hit: at the top dose activity change, negative = inhibition, usual class: inhibitors | actives 4.3% (n = 150,000) | AID 894; also: potency is read from the fitted curve at half-maximal effect
Target sequence (P15428 whole entry, looked up): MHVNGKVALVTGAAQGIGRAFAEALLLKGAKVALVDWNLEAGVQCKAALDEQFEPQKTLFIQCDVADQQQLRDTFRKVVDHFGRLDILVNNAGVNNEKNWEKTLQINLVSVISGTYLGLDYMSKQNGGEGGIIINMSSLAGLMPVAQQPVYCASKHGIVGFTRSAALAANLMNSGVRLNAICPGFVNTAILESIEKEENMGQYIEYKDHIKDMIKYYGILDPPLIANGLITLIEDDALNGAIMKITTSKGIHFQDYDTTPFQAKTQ
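20 nM HPGD preincubated 15 min at room temperature with compound in 50 mM Tris-HCl pH 8, 0.01% Tween 20. Started with 1 mM NAD+ and 30 uM prostaglandin E2; NADH fluorescence (360/450 nm) read 5 times over 30-s intervals, last minus first.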
ALDH1A1 block – ALDH1A1 (human) enzyme inhibition | P00352 | Purified ALDH1A1, NADH fluorescence, propionaldehyde substrate | Potency, µM (series often up to 75.3 µM), without a hit: at the top dose activity, negative = inhibition, hits mostly inhibitors | actives 7.3% (n = 220,000) | AID 1030;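 also: potency is read from the fitted curve at half-maximal effect; plate controls were no enzyme wells and a reference inhibitor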
PNC assembly inh – blocks assembly of the perinucleolar compartment. AID 2417. activity change (PNC), negative = inhibition, % at 10 µM. PC3M PTB-GFP, PNC prevalence imaging, 16 h; hits give low values. actives 3.1% (n = 140,000);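 active = readout at or below -70, meaning at least 70% loss of cells showing the perinucleolar compartment, a nuclear body marking cancer cells; inconclusive = readout between -30 and a set limit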;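 also: plate controls were DMSO wells for no effect and camptothecin positive control wells for full effect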
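Compounds are pinned in duplicate onto adhered PC3M cells stably expressing GFP-tagged PTB and incubated 16 h at 37 C. Cells are then fixed, nuclei stained with Hoechst, and PNC-positive cells counted.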
* marks the source's active call; other numbers are inactive results; ? = inconclusive; · = no result shown; ! = not confirmed by another sample; [ ] = remark or other dose. Unless noted, calls follow the shape of the dose curve; as a rule, active = well fitted inhibition curve with a large enough effect (not every such curve was filed as active); inconclusive = small, poorly fitted or top-dose-only effect, or another doubt; inactive = no such curve, though single readings can be large or run the other way. Unless noted, % is scaled to controls: 0 for no effect and ±100 for the full control effect.

SMILES	HPGD inh	ALDH1A1 block	PNC assembly inh
CC1(C)Cc2ccccc2-c2n[nH]c(=S)n21	-21.6%	12.6µM*	37.3
O=C(CSc1ccccc1Cl)N1CCC(c2nc3ccccc3s2)CC1	-4.0%	12.6µM*	-6.6
Cn1c(=O)c2c3c(sc2n2c(SCc4ccc5c(c4)OCO5)nnc12)COC(C)(C)C3	-9.6%	-7.6%	14.1
CN(C)S(=O)(=O)c1cccc(N=C2NN=C(c3ccccc3)CS2)c1	-8.8%	?	?
COc1cc2c(cc1NC(=O)CN1CCN(S(=O)(=O)c3ccccc3F)CC1)oc1ccccc12	?	?	20.9
Cc1ccc(N2C(=O)CC(N3CCN(C)CC3)C2=O)cc1 (stereo unspecified)	-10.6%	0.5%	-100.0*
COc1ccc(-c2csc(NC(=O)c3ccc(S(=O)(=O)N4CCc5ccccc5C4)cc3)n2)c(OC)c1	-25.4%	-14.4%	57.6
Cc1cc(OCc2cc3c(cc2Cl)OCO3)c2c(C)cc(=O)oc2c1	·	0.178µM*	?
C=CCN1C(=O)/C(=C\c2ccc(OC(=O)c3ccco3)c(OC)c2)SC1=S	·	0.224µM*	·
O=C(NC1CCCCC1)N1CCc2ccccc2C1	·	-5.3%	·
CC(C(=O)OCC(=O)c1ccc([N+](=O)[O-])cc1)N1C(=O)C2C3CCC(C3)C2C1=O (stereo unspecified)	·	3.16µM*	·
O=C(NCCC1=CCCCC1)c1ccc2c(c1)N(Cc1ccccc1)C(=O)CS2	-14.9%	?	-83.9*
CCCCCOc1ccc(C2C(C(C)=O)=C(C)Nc3ncnn32)cc1OC (stereo unspecified)	-24.1%	5.5%	2.3
O=C(O)C1Cc2c([nH]c3ccccc23)C(c2ccccc2)N1 (stereo unspecified)	·	2.4%[13.5 µM]	·
CN(C)C(=O)c1c2c(nc3ccccc13)-c1ccccc1CC2	-23.2%	?	-24.6
COc1cccc(NC(=S)/C(=C(\[O-])c2ccc(C)c([N+](=O)[O-])c2)[n+]2ccccc2)c1	-15.6%	?	53.7
Cc1noc(C)c1COC(=O)c1ccc2c(c1)OCO2	-24.0%	-15.7%	18.6
Cn1c(SCC(=O)NCc2cccs2)nnc1-c1cccs1	-5.3%	4.7%	9.5
COC(=O)c1cccc(NC(=O)c2cccnc2)c1	-10.0%	6.1%	80.2
CSc1nnc(-c2cc(C)on2)n1-c1ccccc1	-10.8%	?	?
CN(C)S(=O)(=O)c1ccc2c(c1)nc(CCC(=O)Nc1ccc(N3CCOCC3)cc1)n2C	·	-0.9%	·
NC(=O)C1CCN(C(=O)c2cc3n(n2)C(C(F)(F)F)CC(c2ccco2)N3)CC1 (stereo unspecified)	-11.3%	11.9µM*	-3.9
COC(=O)c1nnn(CC(=O)NC(=O)Nc2ccccc2F)c1C(=O)OC	·	12.0%	·
O=C1/C(=C/c2cccs2)NC(=S)N1C1CC1	15.8µM*	?	-2.8
COCCCNC(=O)c1ccc(C(=O)NCCCOC)cc1	-11.4%	20.2%	15.3
SMILES	HPGD inh	ALDH1A1 block	PNC assembly inh
C/C(=N\NS(=O)(=O)c1ccc(C)cc1)c1ccc(C)s1	-2.0%	17.8µM*	78.0
CC(=O)OC[C@@H]1O[C@H](C/C=N\OC[C@@H](O)COCc2ccco2)C=C[C@@H]1OC(C)=O	·	7.8%[13.5 µM]	·
Cc1cc(O)c2c(c1)C(=O)c1cccc(O)c1C2=O	-5.9%	12.6µM*!	14.4
Cc1cc(C)c(OCCNC(=O)c2ccccc2Sc2ccccc2C#N)c(C)c1	-5.8%	1.3%	-21.6
Cc1sc2nc(CN(C(=O)c3cccs3)C3CCCC3)[nH]c(=O)c2c1C	-4.5%	-10.3%	3.1
CC(=O)N1CCc2cc(S(=O)(=O)CCC(=O)Nc3c(C)n(C)n(-c4ccccc4)c3=O)ccc21	6.6%	-11.6%	-4.4
CC(=O)Nc1ccc(S(=O)(=O)Nc2ccc3c(c2)C(=O)OC3)cc1	·	16.4%	·
O=C(N=C1SCC(=O)N1c1ccccc1)c1ccco1	-8.3%	-6.3%	1.4
COc1ccccc1C(=O)NCCc1nc2ccccc2[nH]1	-11.3%	0.7%	20.3
Cc1sc2nc(CSCC(=O)Nc3ccccc3C#N)[nH]c(=O)c2c1C	-25.8%	?	5.4
CCC(=O)OCCn1c(=O)c2cc3c(=O)n(CCOC(=O)CC)c(=O)c3cc2c1=O	-3.5%	-8.2%	?
CCOC(=O)c1cccc(NC(=O)CSc2nnc(C3CCCCC3)n2CC)c1	-12.4%	-6.7%	18.5
O=C(O[C@@H](C(=O)O)[C@@H](OC(=O)c1ccccc1)C(=O)O)c1ccccc1	-5.8%	-2.3%	·
Cc1noc(/C=C/c2nn(C)cc2Cl)c1[N+](=O)[O-]	·	8.91µM*	·
O=C(Nc1nc(-c2ccc3ccccc3c2)cs1)C1CCN(S(=O)(=O)c2cccs2)CC1	-8.7%	-8.4%	-87.3*
CCOC(=O)C(NC(=O)c1ccc(OC)cc1)(N1CCCC1=O)C(F)(F)F (stereo unspecified)	2.2%	6.1%	-15.0
